# Test results reported in PubChem BioAssay AID588453 (National Center for Advancing Translational Sciences (NCATS), 2011).
# About 4,000 (1%) of roughly 390,000 compounds were called active. Inconclusive results (about 4%) are left out. The sample as a whole holds a higher share of actives than the screen did. Values without a mark were called inactive. Calls come from the whole dose curve; as a rule, active = well fitted inhibition curve with a large enough effect; inconclusive = small, poorly fitted or top-dose-only effect; inactive = no such curve, though single readings can be large or run the other way.
# Target: Thioredoxin reductase 1, cytoplasmic (Rattus norvegicus) (UniProt O89049)
# Sequence (O89049 whole entry, looked up): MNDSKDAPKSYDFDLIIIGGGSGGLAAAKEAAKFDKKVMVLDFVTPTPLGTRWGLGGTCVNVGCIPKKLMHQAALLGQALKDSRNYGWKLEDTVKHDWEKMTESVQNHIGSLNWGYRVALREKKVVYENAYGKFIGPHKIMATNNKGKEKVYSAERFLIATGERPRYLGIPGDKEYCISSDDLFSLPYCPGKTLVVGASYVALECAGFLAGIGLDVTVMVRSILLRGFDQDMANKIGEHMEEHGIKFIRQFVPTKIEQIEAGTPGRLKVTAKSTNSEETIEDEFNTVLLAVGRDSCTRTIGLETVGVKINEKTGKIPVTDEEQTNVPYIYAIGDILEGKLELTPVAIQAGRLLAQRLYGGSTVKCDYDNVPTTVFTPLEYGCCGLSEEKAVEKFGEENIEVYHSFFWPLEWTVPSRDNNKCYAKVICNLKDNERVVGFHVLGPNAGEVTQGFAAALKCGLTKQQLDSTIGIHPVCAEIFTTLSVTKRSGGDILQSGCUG
# Assay: qHTS Assay for Inhibitors of Mammalian Selenoprotein Thioredoxin Reductase 1 (TrxR1): qHTS; note: nearly all actives have a fitted effect of over 65% in size
# Details: recombinant rTrxR1, NADPH fluorescence consumption, selenite substrate; series mostly up to 114 µM; activity change, negative = inhibition: at the top concentration
# Source text: The selenoprotein thioredoxin reductase (TrxR; EC 1.8.1.9) is a FAD containing homodimeric pyridine nucleotide-disulfide oxidoreductase with many cellular roles. Together with NADPH and its prime substrate thioredoxin (Trx), the enzyme forms the core of the Trx system. The mammalian Trx system exerts a wide spectrum of functions including redox regulation, antioxidant defense, regulation of transcription factors as well as support of cell growth and replication. Many of these functions involve the reduction of Trx, which may subsequently reduce a number of different substrates including ribonucleotide reductase, peroxiredoxins or NFkB. Mammalian TrxR itself also has a broad substrate specificity, reducing both protein and non-protein substrates, including low molecular weight compounds such as dehydroascorbate, lipoic acid, ubiquinone, and juglone. In addition, several drugs in clinical use for anticancer treatment are indeed known to target TrxR1.
# This BioAssay is a validation of an NADPH fluorescence-based, dual-purpose qHTS rTrxR1 assay designed to find potential inhibitors and substrates of rTrxR1. For this particular BioAssay, actives are potential inhibitors. See related BioAssay for substrate data deposition.
# NIH Molecular Libraries Probe Production Network [MLPCN]
# NIH Chemical Genomics Center [NCGC]
# Assay Provider: Elias Arner, Karolinska Institute
# Assay protocol: 2 uL of reagents (buffer in column 4 as negative control and 90 nM rTrxR1 in columns 1-3 and 5-48) were dispensed into Greiner black solid-bottom 1,536-well assay plates, followed by 1 uL of NADPH (400 uM final concentration) to each well. The plates were centrifuged at 1000 rpm for 15 seconds and subsequently incubated for 5 min at room temperature (~22 deg C) to allow for rTrxR1 reduction. Compounds (23 nL) were then transferred via Kalypsys pin tool equipped with 1536-pin array (10 nL slotted pins, V&P Scientific, San Diego, CA). In addition, a duplicate 2-fold serial dilution of the control compounds auranofin, a known gold-based TrxR1 inhibitor, and juglone (5-hydroxy-1,4-naphthoquinone), a natural TrxR1 substrate, were pin-transferred to columns 2 and 3, respectively. After incubation for 15 min at room temperature (~22 deg C), 1 uL of selenite (400 uM final concentration) were dispensed to each well. The plate was immediately transferred to a ViewLux high-throughput CCD imager (PerkinElmer), wherein kinetic measurements of NADPH fluorescence (Ex 340 nm, Em 450 nm) were acquired (8 minute kinetic read, see Table 1). Read 1 was utilized to assess the capacity of a compound to serve as an rTrxR1 substrate, i.e. a decrease in NADPH fluorescence compared to the no-compound background is an indication of a substrate behavior for that particular compound. For inhibitory activity of a compound, delta values, computed as the difference in fluorescence intensity between the first and last reads of an 8-minute time kinetic window, were used. All reagents were diluted in an assay buffer consisting of 50 mM Tris-HCl, pH 7.5, 2 mM EDTA, and 0.01% Tween-20.
# Throughout the screen, reagent bottle and all liquid lines were made light-tight to minimize reagent degradation. All screening operations were performed on a fully integrated robotic system (Kalypsys, San Diego, CA) containing one RX-130 and two RX-90 anthropomorphic robotic arms (Staubli, Duncan, SC). Library plates were screened starting from the lowest and proceeding to the highest concentration, and a 'double-pinning' step of the highest concentration was required to access higher concentrations of compounds. Vehicle-only plates, with DMSO being pin-transferred to the columns 5-48, were inserted uniformly at the beginning and the end of each library in order to monitor and record any shifts in the background, which can be affected by reagent dispensers or loss in enzyme activity over time. […]
# % is set by controls: 0 for no effect and ±100 for the full control effect; potency is the fitted concentration of half-maximal effect.
Structure (SMILES),Potency,"activity change, negative = inhibition"
CN(C)CCCN=Cc1c(O)n(Cc2ccco2)c(=O)[nH]c1=O,,40% [at 57.1 µM]
C=CCN1CCC23c4c5ccc(O)c4O[C@H]2C(=O)CC[C@@]3(O)C1C5 (some centres undefined),inactive,
C=CCN1C(=O)NC(=O)/C(=C/c2ccc(OCC(=O)Nc3ccc(C)cc3)cc2)C1=O,20 µM (active),
OCC#CC[N+]1(CC#Cc2ccccc2)CCCC1,,-2.45%
O=C(O)C1C2CCC(O2)C1C(=O)O (centres undefined),,-1.83%
COc1ccc(-c2nc(CS(=O)CC(=O)N3CCC4(CC3)OCCO4)c(C)o2)cc1 (centres undefined),7.08 µM (active),
CC[C@H]1CN2CCc3cc(OC)c(OC)cc3[C@@H]2C[C@@H]1C[C@H]1NCCc2cc(OC)c(OC)cc21,inactive,
CCN1C(=O)C(=Cc2c(C)n(CC(=O)NCC3CCCO3)c3ccccc23)C(=O)N(CC)C1=S (centres undefined),11.2 µM (active),
ClCCN(CCCl)c1ccc(C=Nc2ccc(/C=C/c3ccnc4ccccc34)cc2)cc1,,-2.65%
O=C(COC(=O)Cc1ccccc1)Nc1ccc(F)cc1,,18.2%
Cc1cc(C=C2C(=O)NC(=O)NC2=O)c(C)n1-c1ccncc1,,-45.2%
CCNc1nc2[nH]c(=O)c3c(c2s1)OC(N)=C(C#N)C3c1cccs1 (centres undefined),,-8.85%
N#Cc1c(Cl)c(Cl)c(Cl)c(C#N)c1Cl,0.282 µM (active),
CC(=O)Nc1ccc(C(=O)C(Cc2ccccc2)N(C)C)cc1 (centres undefined),,-9.89%
CCC(=O)c1ccc(OCC(=O)N2CCN(CC(=O)Nc3ccc(C)cc3)CC2)cc1,,8.72%
CO[C@H]1[C@@H](O)[C@@H](C)O[C@H](O[C@H]2[C@H](Oc3cccc4c(O)c5c(=O)oc6ccc(C)c7c(=O)oc(c34)c5c67)O[C@H](C)[C@H](O)[C@@H]2O)[C@@H]1O,,3.86%
COC(=O)C1=C(c2ccc(C(C)=O)cc2)C[C@@H]2CC[C@H]1N2C(=O)NCCNC(C)=O,,17.4% [at 57.1 µM]
CN(C)CC1Oc2ccccc2OC1(O)c1ccccc1 (centres undefined),0.398 µM (active),
COc1ccc(-n2c(-c3ccccc3)nc3ccccc3c2=O)cc1,,11.3%
COc1cc([C@@H]2c3cc4c(cc3[C@H](OC(C)=O)[C@H]3COC(=O)[C@H]23)OCO4)cc(OC)c1OC,,-1.87%

Structure (SMILES),Potency,"activity change, negative = inhibition"
COc1ccc(NC(=O)N2CCC3(CC2)OCCO3)c(OC)c1,,11.5%
Cc1ccc2c(c1)=C/C(=C\c1c(O)[nH]c(=O)[nH]c1=O)C(=O)N=2,10 µM (active),
O=c1[nH]c(O)c(C=Nc2cc(F)cc(F)c2)c(=O)[nH]1,,5.27%
COc1ccccc1N=Nc1c(O)[nH]c(=S)[nH]c1=O,,-6.81% [at 57.1 µM]
O=C(O)C1CSC(c2cccnc2)N1 (centres undefined),,23.3% [at 57.1 µM]
CC1=CC(=Cc2sc3ccccc3[n+]2C)C=C(C)O1,,-17.2%
O=[N+]([O-])c1ccc(Cl)c(Cl)c1,,6.58%
C=CCN(CC=C)C(=O)Nc1ccc(OCC)cc1,,11.4% [at 57.1 µM]
Cc1cccc(Cn2cccc(C(=O)Nc3ccc4c(c3)OCCO4)c2=O)c1,,8.05% [at 57.1 µM]
COC(=O)C1=C(c2cc3ccccc3s2)C[C@@H]2CC[C@H]1N2C(=O)NCCO,,2.91% [at 57.1 µM]
COC1=C[C@@H]2[C@@H]3Cc4ccc(OC)c(O)c4[C@]2(CCN3C)CC1=O,,-6.63%
Cc1ccnc(-n2c(C)cc(/C=C3\C(=O)NC(=S)N(C)C3=O)c2C)c1,35.5 µM (active),
CCN(CC)CCOC(=O)c1cc2cc(COC)ccc2o1,,14.1% [at 57.1 µM]
O=c1c2ccccc2nc(/C=C/c2ccc(F)cc2)n1-c1ccccc1O,,9.77% [at 57.1 µM]
O=C(O)/C=C/c1ccc2c(c1)OCO2,,3.16%
CCC(C)n1c(O)c(/C=N/Nc2nc3c(c(=O)n(C)c(=O)n3C)n2C)c(=O)[nH]c1=S (centres undefined),,12% [at 11.4 µM]
CC[C@H]1CC2CN3CCc4c([nH]c5ccccc45)C(C(=O)OC)(C2)C13 (some centres undefined),,12.3%
COc1ccc(NC(=O)c2cn(CCC#N)nc2-c2ccc([N+](=O)[O-])cc2)cc1,,13.3% [at 57.1 µM]
COc1ccc2[nH]c3c(c2c1)CCN[C@H]3C,,-25.8%
